Screening data (PubChem BioAssay)
RGS16-Gao: regulators of human RGS16-Galphao interaction. O15492+P09471. bead-based flow cytometry RGS16-Galphao binding, fluorescence; actives lie on both sides. binding response (% of control), % at 10 µM. 220,000 compounds, 0.38% hits. AID 1441; call rule not given here;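 also: Galphao activated by GDP with aluminum fluoride before binding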
Avidin bead fluor: compound fluoresces at 488/530 nm on avidin beads; compound fluorescence 488/530 nm, flow cytometry; active compounds read high; fluorescence (KMESF) at 10 µM; 220,000 compounds, 0.38% hits; in the data active = fluorescence above about 47
RGS7-Gao reg: modulates binding of RGS7 to human Galphao; 220,000 compounds, 0.35% hits; P09471; binding response (% of control), % at 10 µM; Multiplexed bead flow cytometry; actives lie on both sides; in the data active = binding response below about 49% or above about 150%; inconclusive = no clear call, values can overlap the other calls; inactive = in between;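 also: fluorescent Galphao held in activated GDP-AlF4 state binding bead-coupled RGS7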
Target sequence (P09471 whole entry, looked up): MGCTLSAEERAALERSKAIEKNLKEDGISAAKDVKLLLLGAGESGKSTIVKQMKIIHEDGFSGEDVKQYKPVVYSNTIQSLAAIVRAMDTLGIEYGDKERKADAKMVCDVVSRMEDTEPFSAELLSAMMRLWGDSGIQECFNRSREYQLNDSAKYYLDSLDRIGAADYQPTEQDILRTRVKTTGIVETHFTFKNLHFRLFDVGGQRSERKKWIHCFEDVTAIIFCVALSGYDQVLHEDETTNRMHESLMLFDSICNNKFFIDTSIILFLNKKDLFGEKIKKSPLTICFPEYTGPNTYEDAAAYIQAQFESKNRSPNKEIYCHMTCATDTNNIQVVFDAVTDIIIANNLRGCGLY
RGS8-Gao reg: modulates binding of RGS8 to human Galphao; 220,000 compounds, 0.34% hits; P09471; multiplexed bead flow cytometry; actives lie on both sides; response (percent of control binding), % at 10 µM; in the data active = response below about 60% or above about 140%; inactive = in between;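 also: Galphao activated as the GDP aluminium fluoride complex binding bead-coupled RGS8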
GSH fluor: compound fluoresces at 488/530 nm on GSH beads; AID 1776; fluorescence (KMESF) at 10 µM; 190,000 compounds, 0.25% hits; GSH beads flow cytometry, compound fluorescence 488/530 nm; active compounds read high; in the data active = fluorescence above about 89;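 also: glutathione beads carrying GST-tagged Bcl family fusion proteins plus one bare bead set; values are compound well signal with DMSO vehicle wells as background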
RGS4-Gao reg: modulates binding of RGS4 to human Galphao; P09471; Multiplexed bead flow cytometry; actives lie on both sides; binding response (% of control), % at 10 µM; 220,000 compounds, 0.33% hits; AID 1415; in the data active = binding response below about 49% or above about 150%; inactive = in between;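 also: fluorescent Galphao activated with aluminum fluoride binding bead-coupled RGS4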
* hit, by the source's call; ? = inconclusive; . = no result shown. An excerpt weighted towards active compounds, which were near 1.2% of everything screened.

SMILES	RGS16-Gao	Avidin bead fluor	RGS7-Gao reg	RGS8-Gao reg	GSH fluor	RGS4-Gao reg
CCN(CC)c1ccc(/C=c2\sc3nnc(-c4ccccc4Cl)n3c2=O)cc1	133.4	28	125.0	100.4	104*	133.9
O=C(CSc1cccc(C(F)(F)F)c1)N1CCN(S(=O)(=O)c2ccccc2)CC1	95.5	8	89.9	94.3	265*	94.8
O=C(CCl)Nc1cc(S(=O)(=O)N2CCOCC2)ccc1N1CCOCC1	95.8	11	?	95.5	12	96.0
Cc1ccc(-c2ccc(OCC(=O)N3CCOCC3)cc2)cc1	103.1	16	103.7	106.0	31	100.6
Cc1c(C(=O)OC2CCCCC2)[nH]c2c1C(=O)CC(C)(C)C2	103.2	48*	102.5	100.9	13	99.5
COc1ccc(C2CC(c3ccccc3)=NN2C(=S)Nc2ccccc2)cc1 (centres undefined)	103.5	25	109.1	101.6	9	104.3
CCOC(=O)/C(C#N)=C(\O)c1ccc(NC(=O)c2ccc([N+](=O)[O-])cc2)cc1	132.2	59*	?	107.3	.	127.1
Cc1cccc(Sc2nc(-c3ccccc3)ncc2C(=O)O)c1	98.2	9	95.7	95.9	27	95.3
Brc1ccccc1-c1nnc(CSc2nnc3sc4ccccc4n23)o1	103.2	8	99.4	101.6	257*	100.1
CCOC(=O)Cn1nc(C)c(NC(=O)COc2ccc(C)c(C)c2)c1C	97.4	8	?	100.0	.	93.6
COc1ccc(N2C(=O)CSC23C(=O)Nc2ccccc23)cc1 (centres undefined)	101.7	7	101.0	100.9	100*	99.0
CC(C)S(=O)(=O)CC(=O)c1ccc(Cl)cc1	102.9	11	?	102.0	11	101.3
O=C(CCSCc1ccc(Cl)cc1)NCCc1ccccc1	93.2	12	96.7	96.9	11	102.7
COC(CNC(=O)c1c[nH]c2ccc(S(=O)(=O)N3CCC4(CC3)OCCO4)cc2c1=O)OC	70.4	3	96.2	90.3	26	94.7
CCC(C)NC(=O)C1c2cc(OC)c(OC)cc2C(=O)N(C)C1c1ccc(OC)cc1 (centres undefined)	96.4	34	98.7	99.6	19	99.0
COC(=O)CSc1cc(C(=O)c2nccn2C)c2ccccc2n1	107.8	8	104.0	102.1	271*	105.6
Cc1ccccc1CSCC(=O)NC(=O)NCc1ccco1	103.7	6	91.7	101.3	261*	90.6
CC(C)N(CC#CCC(O)(c1ccccc1)c1ccccc1)C(C)C	97.8	2	97.9	101.8	7	101.0
O=C(Nc1ccc(Cl)c(C(F)(F)F)c1)C(=O)N1CCCCC1	45.7	5	94.7	84.8	10	97.0
CCn1c(C)cc2c(c1=O)C(c1ccc3c(c1)OCO3)C(C#N)=C(N)O2 (centres undefined)	105.6	63*	113.9	102.8	17	105.5
CCN(CC)S(=O)(=O)C1CCS(=O)(=O)C1 (centres undefined)	55.0	4	84.9	90.7	242*	82.1
CCOC(=O)C(=CNc1cscc1S(=O)(=O)C(C)C)C(=O)OCC	103.2	3	?	100.3	.	103.6
C=CCNC(=S)NCCCCC1NC(=S)N(CC=C)C1=O (centres undefined)	86.1	9	129.5	99.8	11	122.8
CCOC(=O)C1C(c2cccs2)NC(=O)N(C)C1(O)C(F)(F)F (centres undefined)	94.1	59*	106.9	97.7	10	100.5
Clc1cccc(-c2cc3nc4c(c(N5CCN(c6cnccn6)CC5)n3n2)CCCC4)c1	104.0	3	74.0	77.1	104*	67.3
O=C(Nc1ccc(Cl)c(C(F)(F)F)c1)N1CCCC(O)C1 (centres undefined)	100.6	66*	112.2	96.1	14	93.7
CC(=O)NC12CC3CC(C1)CC(C(=O)OCC(=O)Nc1ncc(Cl)c(C)c1Cl)(C3)C2	96.3	8	102.4	100.2	262*	98.1
CCOC(=O)CC(NC(=O)c1ccc(C)cc1)c1ccc(OC)cc1 (centres undefined)	104.6	21	105.0	103.8	14	104.5
CCOC(=O)C(C(C)C)C(N)Cc1ccc(F)cc1 (centres undefined)	101.5	12	99.2	102.1	62	100.8
COc1cc(N2CCCC2)c(OC)cc1/C=C(/C#N)c1ccc(Br)cc1	170.3	59*	129.0	94.8	74	129.5
